The text below walks through data of PubChem BioAssay (EPA / NIEHS).

“And” between values parts separate entries of the source, which are not always exact repeats. Equal values may be shown once. The source made the active and inactive calls. Rule for the calls: active = hit-call score of the fitted dose curve at least 0.9, where 1 is the maximum; inactive = score below 0.9.

Read-out in the first experiment: Matrix Metallopeptidase 1 (MMP1), MMP1 (gene 4312)
In words: BSK_BF4T_MMP1: BioMAP Diversity Plus: BF4T Assay for Matrix Metallopeptidase 1 (MMP1) Biomarker Activity (AID 2284270). The note with it: primary human bronchial epithelial cells with fibroblasts. The method in brief:
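Co-culture of human bronchial epithelial cells and dermal fibroblasts; MMP-1 levels measured by ELISA 24 hours after chemical dosing, relative to DMSO. Cytotoxicity checked in parallel cultures by SRB total-protein staining.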
Take `O=C(O)CCC(F)(C(F)(F)F)C(F)(F)F`: the outcome was inactive.
On to `O=C(O)C(F)(F)C(F)(F)C(F)(F)C(F)(F)C(F)(F)C(F)(F)F`, for which the outcome was inactive.
For the molecule `O=C(O)C(F)(F)C(F)(F)C(F)(F)C(F)(F)C(F)(F)C(F)(F)C(F)(F)C(F)(F)C(F)(F)C(F)(F)F`, the AC50 is 5.11 µM (active) and 5.66 µM (active).

Read-out in the next experiment: Matrix Metallopeptidase 3 (MMP3), MMP3 (gene 4314)
In words: BSK_BF4T_MMP3: BioMAP Diversity Plus: BF4T Assay for Matrix Metallopeptidase 3 (MMP3) Biomarker Activity (AID 2284271). The note with it: primary human bronchial epithelial cells with fibroblasts. In a few lines:
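Co-culture of human bronchial epithelial cells and dermal fibroblasts dosed 24 h; MMP-3 measured by ELISA, positive-direction fit versus DMSO. Cytotoxicity tracked by SRB total-protein staining (560 nm) in parallel cultures.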
For the molecule `O=C(O)CCC(F)(C(F)(F)F)C(F)(F)F`, the result was inactive.
On the same count and under the same terms, for `O=C(O)C(F)(F)C(F)(F)C(F)(F)C(F)(F)C(F)(F)C(F)(F)F` the value was “inactive”.
As to `O=C(O)C(F)(F)C(F)(F)C(F)(F)C(F)(F)C(F)(F)C(F)(F)C(F)(F)C(F)(F)C(F)(F)C(F)(F)F`, the AC50 is 5.26 µM (active) and 3.33 µM (active).

Read-out in another experiment: Tissue plasminogen activator (tPA), PLAT (gene 5327)
In words: BSK_BF4T_tPA: BioMAP Diversity Plus: BF4T Assay for Tissue plasminogen activator (tPA) Biomarker Activity (AID 2284272). The note with it: primary human bronchial epithelial cells with fibroblasts. As to the method: (§1) BSK_BF4T is a cell-based, multiplexed-readout assay that uses bronchial epithelial cells and dermal fibroblasts, a human vascular primary cell, with measurements taken at 24 hours after chemical dosing in a microplate: 96-well plate.BSK_BF4T_tPA is an assay component measured in the BSK_BF4T assay. It measures tPA antibody related to regulation of gene expression using ELISA technology.Data from the assay component BSK_BF4T_tPA was analyzed at the endpoint, BSK_BF4T_tPA, in the positive analysis fitting direction relative to DMSO as the negative control and baseline of activity. Using a type of binding reporter, gain or loss-of-signal activity can be used to understand protein changes. To generalize the intended target to other relatable targets, this assay endpoint is annotated to the 'protease' intended target family, where the subfamily is 'serine protease'.
(§2) The levels of cell surface (or secreted, indicated by the prefix "s") biomarker endpoints were measured by ELISA. Overt cytotoxicity to cells in confluent adherent cultures (all systems other than the BT system) was assessed by measuring total protein levels using sulforhodamine B (SRB) staining in parallel cultures at the time of biomarker measurements, indicated as SRB endpoints. For proliferation assays for adherent cell types, individual cell types are cultured at sub-confluence and relative cell numbers quantified by SRB staining at time points optimized for each system (48 h: 3C and CASM3C systems; 72 h: BT and HDF3CGF systems; 96 h: SAg system). SRB was performed by staining cells with 0.1% SRB after fixation with 10% TCA and reading wells at 560 nm.Viability and proliferation of PBMC (T cells) was quantified by Alamar Blue reduction for the SAg and BT systems. […] Then, Alamar Blue (20 uL/well) (Invitrogen, Cat DAL1100) was added for 6 h, and the plates were read with a fluorescence microplate reader at 546/580 nm (excitation/emission). […] Plates were read after 6 h.
For `O=C(O)CCC(F)(C(F)(F)F)C(F)(F)F`, the result was inactive.
Take `O=C(O)C(F)(F)C(F)(F)C(F)(F)C(F)(F)C(F)(F)C(F)(F)F`: the outcome was inactive.
For the molecule `O=C(O)C(F)(F)C(F)(F)C(F)(F)C(F)(F)C(F)(F)C(F)(F)C(F)(F)C(F)(F)C(F)(F)C(F)(F)F`, the AC50 was 4.42 µM (active) and 5.58 µM (active).

Read-out in the next experiment: Plasminogen Activator Inhibitor-1 (PAI1), SERPINE1 (gene 5054)
In words: BSK_BF4T_PAI1: BioMAP Diversity Plus: BF4T Assay for Plasminogen Activator Inhibitor-1 (PAI1) Biomarker Activity (AID 2284273). The note with it: primary human bronchial epithelial cells with fibroblasts. The method, then: as §1, with “plate.BSK_BF4T_PAI1” for “plate.BSK_BF4T_tPA”, “PAI-1” for “tPA”, “BSK_BF4T_PAI1” for “BSK_BF4T_tPA”, “BSK_BF4T_PAI1,” for “BSK_BF4T_tPA,”, “'cytokine'” for “'protease'”, “'plasmogen activator inhibitor'.” for “'serine protease'.”
as §2
As for `O=C(O)CCC(F)(C(F)(F)F)C(F)(F)F`, the result was inactive.
For the molecule `O=C(O)C(F)(F)C(F)(F)C(F)(F)C(F)(F)C(F)(F)C(F)(F)F`, the outcome was inactive.
In the case of `O=C(O)C(F)(F)C(F)(F)C(F)(F)C(F)(F)C(F)(F)C(F)(F)C(F)(F)C(F)(F)C(F)(F)C(F)(F)F`, the AC50 is 5.2 µM (active) and 6.13 µM (active).

Read-out in a further experiment: not listed separately
The experiment can be described thus: BSK_BF4T_SRB: Viability Assessment in the BioMAP Diversity Plus: BF4T Assay (AID 2284274).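 For AC50: measured 24 h after compound addition.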 The note with it: primary human bronchial epithelial cells with fibroblasts. As to the method:
BSK_BF4T is a cell-based, multiplexed-readout assay that uses bronchial epithelial cells and dermal fibroblasts, a human vascular primary cell, with measurements taken at 24 hours after chemical dosing in a microplate: 96-well plate.BSK_BF4T_SRB is an assay component measured in the BSK_BF4T assay. It measures 0.1% sulforhodamine related to cell death using Sulforhodamine staining technology.Data from the assay component BSK_BF4T_SRB was analyzed at the endpoint, BSK_BF4T_SRB, in the positive analysis fitting direction relative to DMSO as the negative control and baseline of activity. Using a type of viability reporter, gain or loss-of-signal activity can be used to understand protein changes. To generalize the intended target to other relatable targets, this assay endpoint is annotated to the 'cell morphology' intended target family, where the subfamily is 'cell conformation'.
as §2
With `O=C(O)CCC(F)(C(F)(F)F)C(F)(F)F`, the outcome was inactive.
On to `O=C(O)C(F)(F)C(F)(F)C(F)(F)C(F)(F)C(F)(F)C(F)(F)F`, for which the outcome was inactive.
Consider `O=C(O)C(F)(F)C(F)(F)C(F)(F)C(F)(F)C(F)(F)C(F)(F)C(F)(F)C(F)(F)C(F)(F)C(F)(F)F`, for which the AC50 is 5.49 µM (active) and 5.63 µM (active).

Read-out in another experiment: urokinase Plasminogen Activator (uPA), PLAU (gene 5328)
The experiment can be described thus: BSK_BF4T_uPA: BioMAP Diversity Plus: BF4T Assay for urokinase Plasminogen Activator (uPA) Biomarker Activity (AID 2284275). The note with it: primary human bronchial epithelial cells with fibroblasts. The method in brief: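 Co-culture of human bronchial epithelial cells and dermal fibroblasts; uPA quantified by ELISA 24 hours after dosing, fitted relative to DMSO. Parallel SRB total-protein staining assessed overt cytotoxicity.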
For the molecule `O=C(O)CCC(F)(C(F)(F)F)C(F)(F)F`, the outcome was inactive.
As to `O=C(O)C(F)(F)C(F)(F)C(F)(F)C(F)(F)C(F)(F)C(F)(F)F`, the result was inactive.
Regarding `O=C(O)C(F)(F)C(F)(F)C(F)(F)C(F)(F)C(F)(F)C(F)(F)C(F)(F)C(F)(F)C(F)(F)C(F)(F)F`, the AC50 is 6.49 µM (active) and 6.17 µM (active).
